Data published in PubChem BioAssay AID1117319 (Southern Research Institute, 2015).
Several values for one entry are separate records, joined by “and”; a condition that tells them apart may be missing. Equal values may be shown once. The campaign covered roughly 260,000 compounds. About 1,500 (0.58%) were called active. Not shown: some 5% with an inconclusive outcome.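 How the source made its calls: active means inhibition above a set limit at one or more doses, reproduced on every date tested; inconclusive means results disagree between test dates, or hit never tested in dose response; inactive means the rest.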 Not all results are given here. Entries with a potency or affinity are not part of this list.

target: Virion infectivity factor (Human immunodeficiency virus type 1 group M subtype B (isolate BH10)) + Virion infectivity factor (Human immunodeficiency virus type 1 group M subtype B (isolate BRU/LAI)) + Virion infectivity factor (Human immunodeficiency virus type 1 group M subtype B (isolate PCV12)) + Virion infectivity factor (Human immunodeficiency virus type 1 group M subtype B (isolate HXB2)) + DNA dC->dU-editing enzyme APOBEC-3G (Homo sapiens) (UniProt P69720+P69721+P69722+P69723+Q9HC16); test: HIV-1 Vif–A3G interaction blockers – biochemical, TR-FRET, GST-Vif 1-94, biotin-A3G peptide, dose response retest, primary screen (AID 1117319); settings: TR-FRET GST-Vif / biotin-A3G peptide binding; stronger effect = higher value;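 further: Vif residues 1-94 fused to GST binding biotinylated APOBEC3G peptide 110-148; 0% = full assay without inhibitor and 100% = GST in place of GST-Vif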

inhibition, inactive:
CC1CC(C)(C)NC(=S)N1CCCC(=O)Nc1ccc(Br)cc1 (configuration not stated) -9.53%
O=C(NC1CCCCC1)C12CC3CC(CC(Cl)(C3)C1)C2 9.37%
COc1ccc(O)c(CN2CC3CCC(CC3)C2)c1 4.35%
COc1ccc(N2CCN(C(=O)COC(=O)CNC(=O)c3ccccc3)CC2)cc1 3.12%
CC1(C)NC(=O)N(CC(=O)NNC(=O)c2ccccc2F)C1=O -5.82%
FC(F)(F)c1cnc(N2CCN(C(=S)NCc3ccccc3)CC2)c(Cl)c1 -5.24%
COc1cc2[nH]c3c(=O)n(N)c(=O)[nH]c3c2cc1OC -6%
O=[N+]([O-])c1ccccc1S(=O)(=O)NC1CCCCCCC1 8.73%
O=[N+]([O-])c1ccccc1S(=O)(=O)Nc1ncccn1 5.53%
CCN(C(=O)COC(=O)c1oc2ccc(OC)cc2c1C)C1CCCCC1 -5.77%
CC1CCCN(C(=O)NC(=O)c2ccc(Cl)cc2)C1 (configuration not stated) -0.86%
Cc1cc(C)cc(NC(=O)CCNS(=O)(=O)c2cc(Br)cnc2N)c1 -18.9%
Cc1ccc(NC(=O)CCNS(=O)(=O)c2cc(Br)cnc2N)cc1Cl 5.11%
O=C(COC(=O)CCCSc1nc2ccccc2[nH]1)Nc1cccc(F)c1 -3.43%
COC(=O)c1ccc(Cn2nnc3ccccc32)cc1 26.1%
Cc1ccc(S(=O)(=O)N2C(=O)CCC2C(N)=O)cc1 (configuration not stated) -11.2%
O=C(C1CCCO1)N1CCN(C(=S)NC2CC2)CC1 (configuration not stated) -5.45%
O=C(C1CCCO1)N1CCC(O)(c2ccccc2)CC1 (configuration not stated) -9.62%
Cc1c(C)c(C)c(CN2CCSCC2)c(C)c1C 21.2%
CC(=O)c1ccc(N2CCN(CC(=O)N(CC(C)C)c3c(N)n(CC(C)C)c(=O)[nH]c3=O)CC2)cc1 19.2%
CCN(C(=O)CN1CCN(c2ccc(OC)cc2)CC1)c1c(N)n(Cc2ccccc2)c(=O)[nH]c1=O 20.7%
CCN(C(=O)CN1CCN(c2ccccc2)CC1)c1c(N)n(Cc2ccccc2)c(=O)[nH]c1=O -6.89%
CC(C)CN(C(=O)CN1CCN(c2ccc([N+](=O)[O-])cc2)CC1)c1c(N)n(CC(C)C)c(=O)[nH]c1=O 13.2%
Cc1cc(C(C)(C)C)oc1C(=O)N(CC(=O)NC1CCCC1)Cc1ccc(F)cc1 0.27%
CCOC(=O)C1(Cc2cccc(F)c2)CCN(Cc2ccon2)CC1 -4.55%
Cc1ccccc1C(=O)O/N=C1\CCS(=O)(=O)c2sccc21 1.21%
CCCCOc1ccc(S(=O)(=O)Nc2cc(OC)ccc2OC)cc1 1.88%
CCOc1ccc(S(=O)(=O)Nc2cc(OC)ccc2OC)cc1 6.81%
CCOc1ccc(/C=N/NC(=O)CN2CCCCCCC2)cc1 7.01%
COc1ccc(NC(=O)NNC(=O)c2ccc(Cl)cc2Cl)cc1OC 0.67%
COc1cccc(NS(=O)(=O)c2ccc3c(c2)NC(=O)CC(=O)N3)c1 -6.3%
O=C(O)c1ccc(NS(=O)(=O)c2ccc3c(c2)C2C=CCC2C(c2ccccc2F)N3)cc1 (configuration not stated) -10%
Cc1c(Cl)cccc1NS(=O)(=O)c1ccccc1 -1.9%
O=C(O)c1cccc(S(=O)(=O)Nc2ccccc2Cl)c1 65.8%
CN(C)CCNC(=O)Cn1nc(C(F)F)cc1C1CC1 12.5%
O=C(Nc1nc2c(ccc3ccccc32)s1)c1cc([N+](=O)[O-])ccc1N1CCOCC1 -2.48%
CC(=O)Oc1ccccc1C(=O)N1CCN(S(=O)(=O)c2ccc3ccccc3c2)CC1 -7.33%
Cc1cc(C)n(CC(=O)NNC(=O)c2ccc(S(C)(=O)=O)cc2)n1 -6.9%
CC(=O)c1ccc(NC(=O)Cn2nc(C)cc2C)cc1 1.14%
Cc1nc(C)n(CC(O)COc2ccc(C(=O)c3ccccc3)cc2)n1 (configuration not stated) 11.5%
Cc1cc2oc(=O)cc(CN3CCCCC3)c2cc1O -5.08%
CCCc1cc(=O)oc2c(CN3CCCC3)c(O)c(Cl)cc12 8.61%
CCc1cc(=O)oc2cc(C)c(CN3CCCC(C)C3)c(O)c12 (configuration not stated) 11.2% and 11.8%
CCCc1cc(=O)oc2c(CN3CCCC3)c(O)ccc12 -2.7%
Fc1ccc2nc(Nc3ccccc3)sc2c1 -8.41%
CCCCNC(=O)CN1CCN(Cc2ccc3cc(OC)ccc3c2)CC1 -10.8%
CSc1nc(NCc2ccco2)c2c3c(sc2n1)CN(C)CC3 21.2%
CCN1CCc2c(sc3c2c(NCc2ccco2)nc2nnnn23)C1 11.3%
Cc1ccc(OCC(=O)N/N=C2/SCC(=O)N2Cc2ccco2)cc1 11.4%
Cc1ccc(-c2nnc(SCC(=O)NNC(=O)COc3cccc(C)c3)n2C)cc1 -3.33%
COCCn1c(C)cc(C(=O)CSc2nc3ccccc3c(=O)[nH]2)c1C 25.5%
C=CCn1c(C)cc(C(=O)CSc2nc3ccccc3c(=O)[nH]2)c1C 11.7%
COc1ccccc1C1CCN(Cc2ccc(Cl)c(Cl)c2)CC1 -7.3%
CC(C)(C)C(=O)Cn1c[n+](N)cn1 2.71%
Cc1c(Br)c(=O)oc2c(C)c(O)ccc12 -26.6%
Cc1c(Br)c(=O)oc2c(Br)c(O)ccc12 -6.73%
Cc1cc(SCC(=O)N/N=C/c2ccc(O)c(O)c2)c(C)cc1Br 7.89%
Cc1cc(SCC(=O)N/N=C/c2ccc(O)cc2O)c(C)cc1Br 31.7%
COc1ccc(CN2C(=O)c3cccnc3C2=O)cc1S(=O)(=O)N1CCCCC1C (configuration not stated) 1.43%
CCOC(=O)C1=C(C)C(c2ccccc2OC)NC(=O)N1 (configuration not stated) 25.5%
N#CCc1ccc(Oc2ncccn2)cc1 2.04%
O=C(c1ccccc1)c1ccc(Oc2ncccn2)cc1 -0.66%
